Measurements published in PubChem BioAssay (EPA / NIEHS).
Records with an inconclusive call do not appear. Activity calls are given as the source filed them. How the source made its calls, unless noted: active means hit-call score of the fitted dose curve at least 0.9, where 1 is the maximum; inactive means score below 0.9.

Columns and labels:
[1] = target: Retinoic acid receptor RXR-alpha (Homo sapiens) (UniProt P19793); test: ATG_RXRa_TRANS: Attagene TRANS-FACTORIAL HepG2 Assay for human Retinoid X Receptor alpha (RXRa) (AID 2283012; active means hit-call score of the fitted dose curve at least 0.9, where 1 is the maximum)
Sequence of Retinoic acid receptor RXR-alpha (Homo sapiens) (P19793 whole entry, looked up, the tested form may be a part): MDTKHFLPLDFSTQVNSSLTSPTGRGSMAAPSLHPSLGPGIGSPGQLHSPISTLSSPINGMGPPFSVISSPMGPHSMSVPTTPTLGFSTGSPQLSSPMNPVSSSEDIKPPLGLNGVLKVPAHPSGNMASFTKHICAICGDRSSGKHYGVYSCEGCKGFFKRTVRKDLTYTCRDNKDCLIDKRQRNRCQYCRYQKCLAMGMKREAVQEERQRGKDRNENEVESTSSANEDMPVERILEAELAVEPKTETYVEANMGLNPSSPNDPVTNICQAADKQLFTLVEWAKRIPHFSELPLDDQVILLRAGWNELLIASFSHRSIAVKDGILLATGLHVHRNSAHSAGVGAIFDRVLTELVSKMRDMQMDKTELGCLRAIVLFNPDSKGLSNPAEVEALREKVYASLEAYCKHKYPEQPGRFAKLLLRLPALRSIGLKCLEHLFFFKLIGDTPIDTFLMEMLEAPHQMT
Summary of the method: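 Transient transfection of human HepG2 with multiple GAL4-UAS reporter constructs; 24 h compound exposure; total RNA isolated, reverse-transcribed, PCR-amplified, 6-FAM labelled, HpaI-cut, resolved by capillary electrophoresis. Positive-direction fit versus DMSO.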

[2] = target: human Retinoid X Receptor beta (RXRb), RXRB (gene 6257) (UniProt P28702); test: ATG_RXRb_TRANS: Attagene TRANS-FACTORIAL HepG2 Assay for human Retinoid X Receptor beta (RXRb) (AID 2283013; active means hit-call score of the fitted dose curve at least 0.9, where 1 is the maximum)
Sequence of human Retinoid X Receptor beta (RXRb), RXRB (gene 6257) (P28702 whole entry, looked up, the tested form may be a part): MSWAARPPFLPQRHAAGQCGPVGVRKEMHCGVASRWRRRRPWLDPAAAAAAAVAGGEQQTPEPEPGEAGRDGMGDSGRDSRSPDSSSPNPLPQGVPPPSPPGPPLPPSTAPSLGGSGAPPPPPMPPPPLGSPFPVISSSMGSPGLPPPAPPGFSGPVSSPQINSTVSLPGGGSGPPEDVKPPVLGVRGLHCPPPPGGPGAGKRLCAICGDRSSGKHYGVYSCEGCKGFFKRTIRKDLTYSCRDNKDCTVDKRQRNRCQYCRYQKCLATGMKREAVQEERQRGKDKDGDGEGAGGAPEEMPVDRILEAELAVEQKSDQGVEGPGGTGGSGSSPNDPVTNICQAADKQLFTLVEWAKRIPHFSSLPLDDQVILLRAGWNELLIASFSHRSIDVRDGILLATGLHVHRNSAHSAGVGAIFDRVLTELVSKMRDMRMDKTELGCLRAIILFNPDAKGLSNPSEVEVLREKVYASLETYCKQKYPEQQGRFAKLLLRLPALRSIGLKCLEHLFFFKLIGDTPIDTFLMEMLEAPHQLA
Summary of the method: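 Transfect HepG2 with GAL4-UAS multi-reporter constructs (chimeric NR-Gal4, TRANS format); dose compound 24 h; isolate RNA, RT-PCR, FAM primer extension, HpaI digest; quantify by capillary electrophoresis; positive direction vs DMSO.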

[3] = target: human Thyroid Receptor alpha (THRa1), THRA (gene 7067) (UniProt P10827); test: ATG_THRa1_TRANS: Attagene TRANS-FACTORIAL HepG2 Assay for human Thyroid Receptor alpha (THRa1) (AID 2283014; active means hit-call score of the fitted dose curve at least 0.9, where 1 is the maximum)
Sequence of human Thyroid Receptor alpha (THRa1), THRA (gene 7067) (P10827 whole entry, looked up, the tested form may be a part): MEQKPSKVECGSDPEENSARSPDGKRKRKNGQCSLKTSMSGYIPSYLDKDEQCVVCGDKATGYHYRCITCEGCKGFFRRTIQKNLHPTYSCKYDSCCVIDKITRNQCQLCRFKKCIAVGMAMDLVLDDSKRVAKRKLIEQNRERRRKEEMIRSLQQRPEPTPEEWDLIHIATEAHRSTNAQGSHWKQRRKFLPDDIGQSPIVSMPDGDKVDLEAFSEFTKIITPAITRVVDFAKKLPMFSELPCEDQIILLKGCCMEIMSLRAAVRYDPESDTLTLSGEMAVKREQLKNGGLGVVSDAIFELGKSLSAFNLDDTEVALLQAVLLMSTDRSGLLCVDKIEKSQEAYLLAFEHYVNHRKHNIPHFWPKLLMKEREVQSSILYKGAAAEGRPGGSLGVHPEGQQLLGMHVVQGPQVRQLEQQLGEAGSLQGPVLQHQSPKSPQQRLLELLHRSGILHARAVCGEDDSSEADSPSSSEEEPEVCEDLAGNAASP
Summary of the method: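 HepG2 cells transiently transfected with multiplexed GAL4-UAS reporter units for exogenous chimeric THRa1-Gal4; reporter mRNA measured 24 h after dosing by RT-PCR, 6-FAM labelling, HpaI digestion and capillary electrophoresis. Gain-of-signal fitted versus DMSO baseline.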

[4] = read-out: E-selectin (Homo sapiens) (UniProt P16581); test: BSK_3C_Eselectin: BioMAP Diversity Plus: 3C Assay for Eselectin Biomarker Activity (AID 2283015); settings: primary human endothelial cells (HUVEC); actives raise or lower the signal
Summary of the method: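 Primary human umbilical vein endothelial cells (3C system) were dosed with chemical and cell-surface E-selectin measured by ELISA 24 h later. Bidirectional curve fitting used DMSO as negative control and baseline.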

[5] = read-out: Interleukin-1 alpha (IL1a), IL1A (gene 3552); test: BSK_BE3C_IL1a: BioMAP Diversity Plus: BE3C Assay for Interleukin-1 alpha (IL1a) Biomarker Activity (AID 2283016); settings: primary human bronchial epithelial cells; actives raise or lower the signal
Summary of the method: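 BE3C primary human bronchial epithelium; cpd 24 h; IL-1a by ELISA; bidirectional fit vs DMSO; parallel SRB (0.1% SRB, 10% TCA fix, 560 nm) for cytotoxicity.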

[6] = read-out: Monocyte Chemoattractant Protein-1 (MCP1), CCL2 (gene 6347); test: BSK_3C_MCP1: BioMAP Diversity Plus: 3C Assay for Monocyte Chemoattractant Protein-1 (MCP1) Biomarker Activity (AID 2283017); settings: primary human endothelial cells (HUVEC); actives raise or lower the signal
Summary of the method: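 Primary human umbilical vein endothelial cells (3C system) were exposed to test chemical for 24 h, after which MCP-1 was quantified by ELISA. Activity was fitted bidirectionally against DMSO as negative control and baseline.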

[7] = read-out: Monocyte Chemoattractant Protein-1 (MCP1), CCL2 (gene 6347); test: BSK_4H_MCP1: BioMAP Diversity Plus: 4H Assay for Monocyte Chemoattractant Protein-1 (MCP1) Biomarker Activity (AID 2283018); settings: primary human endothelial cells (HUVEC); actives raise or lower the signal
Summary of the method: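 ELISA read-out of MCP-1 from human vascular endothelial primary cells taken at 24 hours after compound exposure. Activity was fitted in both directions relative to DMSO, which served as negative control.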

[8] = read-out: Human Leukocyte Antigen - DR isotype (HLADR), HLA-DRA (gene 3122); test: BSK_3C_HLADR: BioMAP Diversity Plus: 3C Assay for Human Leukocyte Antigen - DR isotype (HLADR) Biomarker Activity (AID 2283019); settings: primary human endothelial cells (HUVEC); actives raise or lower the signal
Summary of the method: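 Primary human umbilical vein endothelial cells (3C system) were dosed with compound and cell-surface HLA-DR was quantified by ELISA at 24 h. Activity was fitted bidirectionally against DMSO as negative control and baseline.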

[9] = read-out: Interleukin-8 (IL8), CXCL8 (gene 3576); test: BSK_3C_IL8: BioMAP Diversity Plus: 3C Assay for Interleukin-8 (IL8) Biomarker Activity (AID 2283020); settings: primary human endothelial cells (HUVEC); actives raise or lower the signal
Summary of the method: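 ELISA read-out of IL-8 from human umbilical vein endothelium, measured 24 h after chemical dosing. Activity is expressed relative to DMSO negative control, with both increases and decreases fitted.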

[10] = read-out: Monokine induced gamma interferon (MIG), CXCL9 (gene 4283); test: BSK_3C_MIG: BioMAP Diversity Plus: 3C Assay for Monokine induced gamma interferon (MIG) Biomarker Activity (AID 2283021); settings: primary human endothelial cells (HUVEC); actives raise or lower the signal;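 on AC50: MIG protein level measured by immunoassay in the treated endothelial cultures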
Summary of the method: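 Read-out is ELISA detection of MIG on human umbilical vein endothelial cells, taken 24 h after dosing. Gain or loss of signal was scored relative to DMSO controls using bidirectional curve fitting.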

[11] = target: human Vitamin D Receptor (VDR), VDR (gene 7421) (UniProt P11473); test: ATG_VDR_TRANS: Attagene TRANS-FACTORIAL HepG2 Assay for human Vitamin D Receptor (VDR) (AID 2283022; active means hit-call score of the fitted dose curve at least 0.9, where 1 is the maximum)
Sequence of human Vitamin D Receptor (VDR), VDR (gene 7421) (P11473 whole entry, looked up, the tested form may be a part): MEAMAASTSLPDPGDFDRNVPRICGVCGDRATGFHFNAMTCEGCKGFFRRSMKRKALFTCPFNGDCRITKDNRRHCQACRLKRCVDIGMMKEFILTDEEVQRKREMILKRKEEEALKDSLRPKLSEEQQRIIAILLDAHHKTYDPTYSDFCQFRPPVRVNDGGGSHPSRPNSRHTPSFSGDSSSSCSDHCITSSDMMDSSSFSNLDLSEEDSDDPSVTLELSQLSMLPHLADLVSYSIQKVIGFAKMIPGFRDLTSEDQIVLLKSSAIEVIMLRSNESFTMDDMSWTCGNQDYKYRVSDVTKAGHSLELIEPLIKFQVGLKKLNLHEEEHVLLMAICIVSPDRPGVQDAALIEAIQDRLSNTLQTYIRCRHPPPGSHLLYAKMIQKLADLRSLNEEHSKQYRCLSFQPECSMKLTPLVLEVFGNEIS
Summary of the method: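 HepG2 cells were transiently transfected with multiple GAL4-UAS reporter units, so signal reflects exogenous chimeric receptor-Gal4 activity. After 24 h compound exposure, reporter mRNA was measured by RT-PCR, fluorescent labelling and capillary electrophoresis, fitted for gain of signal versus DMSO.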

[12] = BSK_3C_SRB: Viability Assessment in the BioMAP Diversity Plus: 3C Assay (AID 2283023); settings: primary human endothelial cells (HUVEC);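 further: fitted both ways against DMSO so a hit may be signal rise or drop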
Summary of the method: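 Primary human umbilical vein endothelial cells in the 3C system were read 24 h after compound dosing. Total protein was stained with 0.1% sulforhodamine B after 10% TCA fixation and read at 560 nm, with bidirectional fitting against DMSO as baseline.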

[13] = read-out: Matrix Metallopeptidase 1 (MMP1), MMP1 (gene 4312); test: BSK_BE3C_MMP1: BioMAP Diversity Plus: BE3C Assay for Matrix Metallopeptidase 1 (MMP1) Biomarker Activity (AID 2283024); settings: primary human bronchial epithelial cells; actives raise or lower the signal
Summary of the method: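 Human bronchial epithelial cells (BE3C system) exposed to compound for 24 h; MMP1 then quantified by ELISA. Activity was fitted in both directions relative to DMSO.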

[14] = BSK_3C_Vis: BioMAP Diversity Plus: 3C Assay for Morphology Visualization (AID 2283025); settings: primary human endothelial cells (HUVEC);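 further: fitted both ways so gain or loss versus DMSO counts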;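 on AC50: light microscopy image of cell morphology used as background control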
Summary of the method: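 Chemicals were added to primary human umbilical vein endothelium, cells were incubated 24 h, and morphology was then visualized by light microscopy. Gain or loss of signal was fitted bidirectionally relative to DMSO.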

[15] = BSK_4H_SRB: Viability Assessment in the BioMAP Diversity Plus: 4H Assay (AID 2283027); settings: primary human endothelial cells (HUVEC);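 further: cells exposed to compound for 24 h before staining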;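 on AC50: curves fitted both ways versus DMSO so AC50 may be loss or gain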
Summary of the method: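 Human umbilical vein endothelial cells, 24 h after chemical dosing; total protein measured by 0.1% sulforhodamine B staining after 10% TCA fixation, read at 560 nm. Bidirectional fitting against DMSO.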

[16] = BSK_BE3C_SRB: Viability Assessment in the BioMAP Diversity Plus: BE3C Assay (AID 2283028); settings: primary human bronchial epithelial cells;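 on AC50: fitted both ways so AC50 may mark signal gain or loss versus DMSO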
Summary of the method: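 Human primary bronchial epithelial cells were exposed to test chemicals for 24 h. Total protein in parallel cultures was then measured by staining with 0.1% sulforhodamine B after 10% TCA fixation, with absorbance read at 560 nm. Activity was fitted bidirectionally against DMSO.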

[17] = read-out: Thrombomodulin, THBD (gene 7056); test: BSK_3C_Thrombomodulin: BioMAP Diversity Plus: 3C Assay for Thrombomodulin Biomarker Activity (AID 2283029); settings: primary human endothelial cells (HUVEC); actives raise or lower the signal
Summary of the method: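 Read-out is ELISA of thrombomodulin on human umbilical vein endothelium 24 h after chemical dosing. Gain or loss of signal is scored relative to DMSO. Overt cytotoxicity is checked in parallel cultures by sulforhodamine B staining.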

[18] = read-out: Urokinase-type plasminogen activator receptor (uPAR), PLAUR (gene 5329); test: BSK_4H_uPAR: BioMAP Diversity Plus: 4H Assay for Urokinase-type plasminogen activator receptor (uPAR) Biomarker Activity (AID 2283030); settings: primary human endothelial cells (HUVEC); actives raise or lower the signal
Summary of the method: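 Primary human umbilical vein endothelial cells were exposed to chemical for 24 h before cell-surface uPAR was quantified by ELISA. Activity was fitted bidirectionally against the DMSO negative control baseline.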

[19] = target: human RAR-related Orphan Receptor gamma (RORg), RORC (gene 6097) (UniProt P51449); test: ATG_RORg_TRANS: Attagene TRANS-FACTORIAL HepG2 Assay for human RAR-related Orphan Receptor gamma (RORg) (AID 2283011; active means hit-call score of the fitted dose curve at least 0.9, where 1 is the maximum)
Sequence of human RAR-related Orphan Receptor gamma (RORg), RORC (gene 6097) (P51449 whole entry, looked up, the tested form may be a part): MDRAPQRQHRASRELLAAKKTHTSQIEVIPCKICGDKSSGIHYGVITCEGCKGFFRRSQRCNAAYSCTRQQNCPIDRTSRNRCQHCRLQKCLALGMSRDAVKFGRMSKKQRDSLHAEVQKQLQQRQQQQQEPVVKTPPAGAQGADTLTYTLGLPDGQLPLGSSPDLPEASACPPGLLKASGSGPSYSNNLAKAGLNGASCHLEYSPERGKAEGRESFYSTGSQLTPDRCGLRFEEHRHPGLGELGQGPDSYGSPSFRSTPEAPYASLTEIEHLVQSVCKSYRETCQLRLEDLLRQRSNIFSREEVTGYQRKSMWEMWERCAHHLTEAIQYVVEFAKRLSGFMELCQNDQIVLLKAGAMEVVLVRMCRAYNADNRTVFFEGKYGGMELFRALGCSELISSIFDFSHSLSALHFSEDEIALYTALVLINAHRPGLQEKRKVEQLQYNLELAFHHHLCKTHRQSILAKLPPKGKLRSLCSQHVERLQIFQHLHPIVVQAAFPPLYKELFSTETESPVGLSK
Summary of the method: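 Readout: reporter transcript induction (RT-PCR, fluorescent primer extension, capillary electrophoresis) after 24 h compound exposure of transiently transfected HepG2 cells carrying a RORg-Gal4 chimera and GAL4-UAS reporters; DMSO served as baseline, with increasing signal fitted.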

[20] = read-out: Pselectin, SELP (gene 6403); test: BSK_4H_Pselectin: BioMAP Diversity Plus: 4H Assay for Pselectin Biomarker Activity (AID 2283026); settings: primary human endothelial cells (HUVEC); actives raise or lower the signal
Summary of the method: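 ELISA read-out of P-selectin on human umbilical vein endothelium after 24 h of dosing. Values derive from bidirectional fitting relative to DMSO. Parallel SRB protein staining flagged overt cytotoxicity.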

Measured: AC50

Sequence of E-selectin (Homo sapiens) (P16581 whole entry, looked up): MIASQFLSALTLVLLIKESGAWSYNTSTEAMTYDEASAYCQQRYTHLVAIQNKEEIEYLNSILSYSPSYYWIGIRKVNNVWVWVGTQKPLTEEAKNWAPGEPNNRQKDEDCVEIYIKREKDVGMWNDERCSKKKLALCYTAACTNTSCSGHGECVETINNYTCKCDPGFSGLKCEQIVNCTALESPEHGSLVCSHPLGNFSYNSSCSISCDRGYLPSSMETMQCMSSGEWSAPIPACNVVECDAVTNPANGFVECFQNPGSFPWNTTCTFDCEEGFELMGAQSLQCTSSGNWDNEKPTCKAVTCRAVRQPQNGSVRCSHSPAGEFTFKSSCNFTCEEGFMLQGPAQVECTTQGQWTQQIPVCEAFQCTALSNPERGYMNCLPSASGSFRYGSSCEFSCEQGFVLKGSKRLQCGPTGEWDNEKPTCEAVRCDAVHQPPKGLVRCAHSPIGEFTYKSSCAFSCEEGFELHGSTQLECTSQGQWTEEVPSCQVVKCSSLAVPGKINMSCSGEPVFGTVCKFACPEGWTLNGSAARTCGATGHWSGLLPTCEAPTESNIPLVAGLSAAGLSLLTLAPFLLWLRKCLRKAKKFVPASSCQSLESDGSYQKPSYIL

c1ccc2c(c1)-c1cccc3cccc-2c13
active: [2] 31200 nM
not listed: [19] | [20]
inactive: all other assays above

Cn1cc(-c2ccccc2)c(=O)c(-c2cccc(C(F)(F)F)c2)c1
not listed: [1] | [2] | [3] | [11]
inactive: all other assays above

CCC[CH2][Sn]([Cl])([CH2]CCC)[CH2]CCC
inactive: [3]
active: [1] 245 nM | [2] 63.7 nM | [4] 148 nM | [5] 148 nM | [6] 148 nM | [7] 3620 nM | [8] 148 nM | [9] 155 nM | [10] 148 nM | [11] 1920 nM | [12] 148 nM | [13] 148 nM | [14] 5570 nM | [20] 148 nM | [15] 148 nM | [16] 148 nM | [17] 486 nM | [18] 148 nM

COc1cc(C=O)cc2c1[C@H](COC(N)=O)[C@]1(OC(C)=O)ON2C[C@H]2[C@@H]1N2C(C)=O
active: [4] 10800 nM | [5] 2630 nM | [6] 6850 nM | [7] 3220 nM | [8] 15900 nM | [9] 11900 nM | [12] 6860 nM | [13] 3300 nM | [14] 10300 nM | [15] 3170 nM | [16] 6310 nM | [18] 1140 nM
inactive: [19] | [17]

O=C(Nc1ccccc1)c1ccccc1I
not listed: [10] | [11] | [19]
inactive: all other assays above

Cc1ccc(N=C=O)cc1N=C=O
not listed: [1] | [2] | [3]
inactive: all other assays above

O=P(OCCCl)(OCCCl)OCCCl
not listed: [1] | [2] | [11] | [19] | [20]
inactive: all other assays above

c1ccc(N=Nc2ccccc2)cc1
not listed: [3] | [10] | [19]
inactive: all other assays above
